Compound activity deposited in PubChem by National Center for Advancing Translational Sciences (NCATS).
Shown are actives, neighbours in structure and some others; about 2.4% of the full set was active somewhere.
SmPrx2 inh = Schistosoma Mansoni Peroxiredoxins (Prx2). S. mansoni Prx2 activity coupled to TGR/GSH (TGR is thioredoxin glutathione reductase), NADPH fluorescence loss, qHTS. Potency, µM. 65,000 tested, 0.07% active. AID 448, 2006
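Enzyme mix: 100 uM NADPH, 25 nM TGR, 700 uM GSH, 50 nM Prx2 in 100 mM phosphate pH 7.4, 10 mM EDTA, 0.01% Tween-20. 15 min RT with compound; NADPH/GSH added, H2O2 starts reaction; NADPH fluorescence read 8 min.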
Anthrax LT inh = qHTS Assay for Anthrax Lethal Toxin Internalization; 70,000 tested, 0.67% active; Cells, anthrax lethal toxin internalization, FRET ratio (460/530); Potency, µM (titrated, usually from 40 µM), actives largely listed as inhibitors; also: nearly all actives have a fitted effect of over 50% in size
AmpC inh det = Promiscuous and Specific Inhibitors of AmpC Beta-Lactamase (assay with detergent). Potency, µM (top dose mostly 28.7 µM). AID 584, 2007. 71,000 tested, 0.09% active. P00811. purified AmpC, nitrocefin hydrolysis with detergent; active = well fitted curve in the direction sought with a large enough effect; inconclusive = small, poorly fitted or top-dose-only effect
Target sequence (P00811 whole entry, looked up): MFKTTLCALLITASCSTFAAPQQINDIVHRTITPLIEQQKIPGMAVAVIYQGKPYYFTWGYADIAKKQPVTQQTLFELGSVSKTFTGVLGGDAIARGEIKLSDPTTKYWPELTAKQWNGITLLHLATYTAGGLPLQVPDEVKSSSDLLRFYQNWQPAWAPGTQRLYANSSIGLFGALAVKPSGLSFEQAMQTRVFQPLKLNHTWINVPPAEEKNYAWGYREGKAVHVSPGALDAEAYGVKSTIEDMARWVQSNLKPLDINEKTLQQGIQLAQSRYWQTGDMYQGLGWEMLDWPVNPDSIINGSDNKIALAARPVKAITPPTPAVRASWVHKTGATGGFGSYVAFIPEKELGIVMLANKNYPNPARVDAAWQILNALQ
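E. coli AmpC (5.3 nM) in 20 mM phosphate pH 7.0 with 0.01% Triton X-100, preincubated 15 min RT with compound; nitrocefin (2 uL of 800 uM stock) hydrolysis followed by 480 nm absorbance every 20 s over 4 min.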
AmpC inh no det = Promiscuous and Specific Inhibitors of AmpC Beta-Lactamase (assay without detergent); Potency, µM (doses to about 28.7 µM); P00811; 71,000 tested, 1.8% active; AmpC nitrocefin hydrolysis, absorbance 480 nm, no detergent
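Enzyme, pH 7.0 phosphate. Compound titrations were pre-incubated with AmpC for 15 min at room temperature before nitrocefin (stock 800 uM) addition; product formation was recorded at 480 nm every 20 s for 4 min.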
A number is an active result; ! = not active in a repeat; [ ] = another dose, or the depositor's remark. Unless noted, calls follow the shape of the full dose curve.

What do the screens show for `O=c1cc(-c2ccccc2Cl)c2c([nH]1)CCC2`?
SmPrx2 inh: inactive; Anthrax LT inh: inactive; AmpC inh det: inactive; AmpC inh no det: 3.98µM[single pt active]

How did Nc1ncnc2nn([C@H]3O[C@@H](CO)[C@@H](O)[C@H]3O)nc12 do in these assays?
SmPrx2 inh: inactive; Anthrax LT inh: inactive[8 µM]; AmpC inh det: inactive[5.75 µM]; AmpC inh no det: inactive[5.75 µM]

How did O=C1c2ccccc2C(Nc2ccc(S(=O)(=O)N3CCOCC3)cc2)N1c1cccnc1 (stereo not drawn) do in these assays?
SmPrx2 inh: inactive; Anthrax LT inh: inconclusive; AmpC inh det: inactive; AmpC inh no det: 3.98µM[single pt active]

How did O=C(Cn1c(NCCCO)nc2ccccc21)c1cccs1 do in these assays?
SmPrx2 inh: inactive; Anthrax LT inh: inactive; AmpC inh det: inactive; AmpC inh no det: 3.16µM[single pt active]

What do the screens show for `CCCn1c(-c2ccc(F)cc2)nc2c(NCCN(C(C)C)C(C)C)nc(C)nc21`?
Anthrax LT inh: inactive; AmpC inh det: inactive; AmpC inh no det: inactive

What do the screens show for `CNC(=O)c1ccc2snnc2c1`?
SmPrx2 inh: inactive; Anthrax LT inh: inactive; AmpC inh det: inactive; AmpC inh no det: 3.98µM[single pt active]

How did O=C(O)Cn1c(=O)oc2cc(S(=O)(=O)NC3CCCCC3)ccc21 do in these assays?
SmPrx2 inh: inactive; Anthrax LT inh: inactive; AmpC inh det: inactive; AmpC inh no det: 2.51µM[single pt active]

How did O=C(Cc1cccs1)Nc1ccc(S(=O)(=O)N2CCCCC2)cc1 do in these assays?
SmPrx2 inh: inactive; Anthrax LT inh: inactive; AmpC inh det: inactive; AmpC inh no det: 13µM[single pt active]

How did CCOC(=O)N1CCC(NC(=O)Cn2nc(-c3ccccc3)ccc2=O)CC1 do in these assays?
SmPrx2 inh: inactive; Anthrax LT inh: inconclusive; AmpC inh det: inactive; AmpC inh no det: inactive

What do the screens show for `CC(C)C[C@H](N)c1nnc(S(=O)(=O)Cc2cccc(F)c2)o1`?
SmPrx2 inh: inactive; Anthrax LT inh: inconclusive; AmpC inh det: 2.5µM; AmpC inh no det: inconclusive

What do the screens show for `O=C(NCc1ccc2c(c1)OCO2)C1CCCN(S(=O)(=O)c2cccc3nonc23)C1` (stereo not drawn)?
SmPrx2 inh: inactive; Anthrax LT inh: inactive; AmpC inh det: inactive; AmpC inh no det: 10µM[single pt active]

How did COC(=O)C(C)Sc1nnc(Cc2cc(=O)[nH]c(=O)[nH]2)n1-c1ccc(OC)cc1 (stereo not drawn) do in these assays?
SmPrx2 inh: inactive; Anthrax LT inh: inactive; AmpC inh det: inactive; AmpC inh no det: 3.98µM[single pt active]

What do the screens show for `Cc1ccc2oc(=O)c3cc(C(=O)NCc4ccco4)sc3c2c1`?
SmPrx2 inh: inactive; Anthrax LT inh: inconclusive; AmpC inh det: inactive; AmpC inh no det: 3.98µM[single pt active]

How did COC(=O)C(C(C)=O)C(=O)C(Cc1ccccc1)NC(=O)OCc1ccccc1 (stereo not drawn) do in these assays?
Anthrax LT inh: inactive[8 µM]

What do the screens show for `CCc1ccc(C2CC(c3ccc(Cl)cc3)n3nc(N)nc3N2)cc1` (stereo not drawn)?
SmPrx2 inh: inactive; Anthrax LT inh: inactive; AmpC inh det: inactive; AmpC inh no det: 3.98µM[single pt active]

Results for CCc1ccc(N2CC34C=CC(O3)C(C(=O)OC)C4C2=O)cc1 (stereo not drawn) ?
SmPrx2 inh: inactive; Anthrax LT inh: inactive; AmpC inh det: inactive; AmpC inh no det: 3.98µM[single pt active]

What do the screens show for `O=C(CC1SC2=NCCN2C1=O)Nc1ccc(Br)cc1` (stereo not drawn)?
SmPrx2 inh: inactive; Anthrax LT inh: inconclusive; AmpC inh det: inactive; AmpC inh no det: inactive

What do the screens show for `COc1ccc(C(C)N2CC34C=CC(O3)C(C(=O)OCC(C)C)C4C2=O)cc1` (stereo not drawn)?
SmPrx2 inh: inactive; Anthrax LT inh: inactive; AmpC inh det: inactive; AmpC inh no det: 3.98µM[single pt active]

How did CCOC(=O)C1CCN(C(c2cc(OC)c(OC)c(OC)c2)c2sc3nc(C)nn3c2O)CC1 (stereo not drawn) do in these assays?
SmPrx2 inh: inactive; Anthrax LT inh: 15.8µM; AmpC inh det: inactive; AmpC inh no det: inactive

What do the screens show for `COc1ccc(S(=O)(=O)Cc2ccc(C(=O)NCCc3ccc(S(N)(=O)=O)cc3)o2)cc1`?
SmPrx2 inh: inactive; Anthrax LT inh: inactive; AmpC inh det: inactive; AmpC inh no det: inactive

What do the screens show for `CC(C)N(Cc1nc(-c2ccccc2)no1)C(=O)COc1ccccc1`?
SmPrx2 inh: inactive; Anthrax LT inh: inconclusive; AmpC inh det: inactive; AmpC inh no det: 4µM[single pt active]

Results for CCOc1ccc(C2CC(c3ccccc3C)n3nc(N)nc3N2)cc1 (stereo not drawn) ?
SmPrx2 inh: inactive; Anthrax LT inh: inactive; AmpC inh det: inactive; AmpC inh no det: inactive

What do the screens show for `O=C(CSc1nnc(Cc2cc(=O)[nH]c(=O)[nH]2)n1-c1ccc(Cl)cc1)NC1CCCC1`?
SmPrx2 inh: inactive; Anthrax LT inh: inactive; AmpC inh det: inactive; AmpC inh no det: 3.98µM[single pt active]

How did CN(C)C(=O)C1CCN(Cc2c[nH]c3ccccc23)CC1 do in these assays?
SmPrx2 inh: inactive; Anthrax LT inh: inactive[8 µM]; AmpC inh det: inactive[5.75 µM]; AmpC inh no det: inactive[5.75 µM]

Results for CN[C@H]1[C@H]2[C@H]3CCN2C[C@@H]1O3 ?
SmPrx2 inh: inactive; Anthrax LT inh: inconclusive; AmpC inh det: inactive; AmpC inh no det: inactive

What do the screens show for `Cc1cc(Br)ccc1OCC(=O)N(Cc1nc(-c2ccccc2)no1)C(C)C`?
SmPrx2 inh: inactive; Anthrax LT inh: inconclusive; AmpC inh det: inactive; AmpC inh no det: inactive

How did O=C(N[C@@H](Cc1ccccc1)C(=O)CCl)OCc1ccccc1 do in these assays?
SmPrx2 inh: inactive; Anthrax LT inh: 15.8µM; AmpC inh det: inactive; AmpC inh no det: inactive

Results for CCOc1ccc(S(=O)(=O)n2c(C)nc3ccccc32)cc1 ?
SmPrx2 inh: inactive; Anthrax LT inh: inactive; AmpC inh det: inactive; AmpC inh no det: 4µM[single pt active]

How did COc1ccccc1S(=O)Cc1ccc(C(=O)NCc2ccccc2Cl)o1 (stereo not drawn) do in these assays?
SmPrx2 inh: inactive; Anthrax LT inh: inconclusive; AmpC inh det: inactive; AmpC inh no det: 4µM[single pt active]

How did CCc1ccc(N2CC34C=CC(O3)C(C(=O)OC(C)C)C4C2=O)cc1 (stereo not drawn) do in these assays?
SmPrx2 inh: inactive; Anthrax LT inh: inactive; AmpC inh det: inactive; AmpC inh no det: 3.16µM[single pt active]

Results for CN(C)c1ccc(-c2nccc(Nc3ccc(F)cc3)n2)cc1 ?
SmPrx2 inh: inactive; Anthrax LT inh: inconclusive; AmpC inh det: inactive; AmpC inh no det: inactive

How did Cc1ccc(C)c(/C(=N\N=C(N)N)C2CC2)c1 do in these assays?
SmPrx2 inh: inactive; Anthrax LT inh: inactive[8 µM]; AmpC inh det: inactive[5.75 µM]; AmpC inh no det: inactive[5.75 µM]

Results for COc1ccc(-n2c(Cc3cc(=O)[nH]c(=O)[nH]3)nnc2SCC(=O)Nc2ccccc2)cc1 ?
SmPrx2 inh: inactive; Anthrax LT inh: inconclusive; AmpC inh det: inactive; AmpC inh no det: inconclusive

What do the screens show for `C=C1C[C@@]23C[C@]1(O)CC[C@@H]2[C@]12C=C[C@@H](O)[C@@](C)(C(=O)O1)[C@@H]2[C@@H]3C(=O)O`?
SmPrx2 inh: inactive; Anthrax LT inh: inconclusive; AmpC inh det: inactive; AmpC inh no det: inactive

Results for CCCCC/C=C\C/C=C\C/C=C\C/C=C\CCCC(=O)NCC(=O)O ?
SmPrx2 inh: inactive; Anthrax LT inh: inactive; AmpC inh det: inactive; AmpC inh no det: inactive

Results for O=c1[nH]c2ccccc2n1CCCSCCCn1c(=O)[nH]c2ccccc21 ?
SmPrx2 inh: inactive; Anthrax LT inh: inconclusive; AmpC inh det: inactive; AmpC inh no det: inactive

Results for NC(=S)SCCC(=O)O ?
SmPrx2 inh: inactive; Anthrax LT inh: inactive[8 µM]; AmpC inh det: inactive[5.75 µM]; AmpC inh no det: inactive[5.75 µM]

Results for Nc1ccccc1[N+](=O)[O-] ?
Anthrax LT inh: inactive; AmpC inh det: inactive; AmpC inh no det: inactive
